This passage reports binding signal results from PMC7862700, “An all-to-all approach to the identification of sequence-specific readers for epigenetic DNA modifications on cytosine”.

What all share (experiment): DAPPL (digital affinity profiling via proximity ligation, sequencing); 10 mM Tris-HCl pH 7.5, 50 mM NaCl, 1 mM DTT, 4% glycerol, room temperature, 30 min; GST-TFs on glutathione beads, 16-mer random dsDNA library, 0.1% formaldehyde crosslink after washing; high values mean tight binding
What all share (settings): protein: recombinant; tags: N-terminal GST; dsDNA, one strand shown

One experiment deals with T1, FLI1 (Homo sapiens, UniProt Q01543 1-452).
T1 sequence: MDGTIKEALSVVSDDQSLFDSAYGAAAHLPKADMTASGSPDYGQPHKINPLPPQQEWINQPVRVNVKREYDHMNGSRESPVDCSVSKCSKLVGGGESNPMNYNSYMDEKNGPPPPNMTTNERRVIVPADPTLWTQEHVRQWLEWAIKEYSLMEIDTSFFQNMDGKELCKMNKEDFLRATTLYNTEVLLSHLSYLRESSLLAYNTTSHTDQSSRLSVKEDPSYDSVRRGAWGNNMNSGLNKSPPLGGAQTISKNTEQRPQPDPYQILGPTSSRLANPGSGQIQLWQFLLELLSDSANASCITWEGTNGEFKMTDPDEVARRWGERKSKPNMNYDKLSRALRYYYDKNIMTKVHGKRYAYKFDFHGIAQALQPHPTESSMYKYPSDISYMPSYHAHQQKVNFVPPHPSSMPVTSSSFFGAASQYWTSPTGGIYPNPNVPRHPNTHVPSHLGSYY
In outline: (§1)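 Binding signal is given per hexamer as its read frequency for a factor divided by its frequency in the tag-only sample. GST-fused human transcription factors were expressed in yeast, captured on glutathione beads, barcoded with DNA and pooled with that sample, then incubated with 200 nmole of a 16-mer random double-stranded DNA library in Tris/NaCl/DTT/glycerol buffer for 30 min at room temperature. The pools were then washed, crosslinked, proximity-ligated, amplified by PCR and sequenced on an Illumina NextSeq500.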

The next experiment addresses T2, ELK1 (Homo sapiens, UniProt P19419 1-428).
T2 sequence: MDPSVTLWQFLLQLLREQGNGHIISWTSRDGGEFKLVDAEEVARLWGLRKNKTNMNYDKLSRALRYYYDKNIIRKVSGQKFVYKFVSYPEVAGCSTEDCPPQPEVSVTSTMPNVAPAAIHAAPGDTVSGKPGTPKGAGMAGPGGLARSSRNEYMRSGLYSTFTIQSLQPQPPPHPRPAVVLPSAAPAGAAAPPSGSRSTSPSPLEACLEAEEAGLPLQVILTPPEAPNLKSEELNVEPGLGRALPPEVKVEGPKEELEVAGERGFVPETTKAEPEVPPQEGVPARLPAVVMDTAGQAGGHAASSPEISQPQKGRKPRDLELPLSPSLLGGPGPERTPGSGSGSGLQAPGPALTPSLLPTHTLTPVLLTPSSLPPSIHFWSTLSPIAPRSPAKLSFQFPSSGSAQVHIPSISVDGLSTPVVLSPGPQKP
In outline: as §1

The target in the next experiment is T3, GABPA (Homo sapiens, UniProt Q06546 1-454).
T3 sequence: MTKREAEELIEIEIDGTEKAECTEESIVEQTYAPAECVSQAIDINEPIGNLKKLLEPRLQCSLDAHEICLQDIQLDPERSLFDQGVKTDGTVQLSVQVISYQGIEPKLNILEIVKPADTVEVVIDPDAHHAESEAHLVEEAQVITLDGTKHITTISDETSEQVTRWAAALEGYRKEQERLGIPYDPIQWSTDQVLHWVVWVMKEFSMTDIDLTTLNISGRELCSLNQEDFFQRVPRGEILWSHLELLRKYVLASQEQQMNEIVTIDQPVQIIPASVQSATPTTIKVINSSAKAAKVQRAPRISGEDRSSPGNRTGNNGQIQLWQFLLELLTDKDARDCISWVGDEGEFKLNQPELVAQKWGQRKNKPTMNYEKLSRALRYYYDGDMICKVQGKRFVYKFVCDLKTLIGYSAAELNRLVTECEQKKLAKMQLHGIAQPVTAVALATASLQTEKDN
Put shortly: as §1

The next experiment has as its target T4, ERG (Homo sapiens, UniProt P11308 1-479).
T4 sequence: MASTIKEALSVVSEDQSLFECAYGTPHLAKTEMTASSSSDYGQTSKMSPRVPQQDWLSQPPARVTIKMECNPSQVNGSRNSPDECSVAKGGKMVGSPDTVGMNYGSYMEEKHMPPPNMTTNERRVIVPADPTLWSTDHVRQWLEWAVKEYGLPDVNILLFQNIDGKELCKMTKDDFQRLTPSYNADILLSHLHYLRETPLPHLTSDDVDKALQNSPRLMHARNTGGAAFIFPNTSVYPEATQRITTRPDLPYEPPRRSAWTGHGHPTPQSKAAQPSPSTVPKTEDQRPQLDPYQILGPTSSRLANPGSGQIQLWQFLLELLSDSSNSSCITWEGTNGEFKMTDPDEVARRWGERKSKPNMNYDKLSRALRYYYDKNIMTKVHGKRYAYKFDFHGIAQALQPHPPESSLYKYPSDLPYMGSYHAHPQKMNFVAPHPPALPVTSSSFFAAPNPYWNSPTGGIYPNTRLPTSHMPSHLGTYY
Put shortly: as §1

The next experiment deals with ELF1 (Homo sapiens, UniProt P32519 1-619). Put shortly: as §1
A further experiment deals with T5, EHF (Homo sapiens, UniProt Q9NZC4 1-300).
T5 sequence: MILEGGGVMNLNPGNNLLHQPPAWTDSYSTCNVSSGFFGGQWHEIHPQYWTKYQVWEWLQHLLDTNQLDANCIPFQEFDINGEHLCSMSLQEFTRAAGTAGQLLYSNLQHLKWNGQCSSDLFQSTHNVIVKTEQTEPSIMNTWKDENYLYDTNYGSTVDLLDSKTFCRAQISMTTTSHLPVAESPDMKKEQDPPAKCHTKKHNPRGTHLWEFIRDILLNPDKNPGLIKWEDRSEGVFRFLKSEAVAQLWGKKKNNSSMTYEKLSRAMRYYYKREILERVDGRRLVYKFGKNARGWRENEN
In outline: as §1

Another experiment concerns the target SPI1 (Homo sapiens, UniProt P17947 1-270). In outline: as §1
For the next experiment, the target named is SPIB (Homo sapiens, UniProt Q01892 1-262). Put shortly: as §1
In a further experiment the target is T6, ELK3 (Homo sapiens, UniProt P41970 1-407).
T6 sequence: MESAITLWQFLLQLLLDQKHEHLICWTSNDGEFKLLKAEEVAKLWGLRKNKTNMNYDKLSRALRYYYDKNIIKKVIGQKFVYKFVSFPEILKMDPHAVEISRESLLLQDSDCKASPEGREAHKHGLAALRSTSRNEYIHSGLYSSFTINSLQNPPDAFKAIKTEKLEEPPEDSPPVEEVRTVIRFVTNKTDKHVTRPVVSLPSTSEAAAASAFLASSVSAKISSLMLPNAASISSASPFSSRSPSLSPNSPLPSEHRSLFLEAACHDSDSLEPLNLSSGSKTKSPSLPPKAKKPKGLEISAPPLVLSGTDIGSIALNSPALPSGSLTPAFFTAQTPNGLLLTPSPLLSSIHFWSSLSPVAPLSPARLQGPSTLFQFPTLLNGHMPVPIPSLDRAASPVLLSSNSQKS
Put shortly:
as §1

ELF1, sequence (P32519 whole entry): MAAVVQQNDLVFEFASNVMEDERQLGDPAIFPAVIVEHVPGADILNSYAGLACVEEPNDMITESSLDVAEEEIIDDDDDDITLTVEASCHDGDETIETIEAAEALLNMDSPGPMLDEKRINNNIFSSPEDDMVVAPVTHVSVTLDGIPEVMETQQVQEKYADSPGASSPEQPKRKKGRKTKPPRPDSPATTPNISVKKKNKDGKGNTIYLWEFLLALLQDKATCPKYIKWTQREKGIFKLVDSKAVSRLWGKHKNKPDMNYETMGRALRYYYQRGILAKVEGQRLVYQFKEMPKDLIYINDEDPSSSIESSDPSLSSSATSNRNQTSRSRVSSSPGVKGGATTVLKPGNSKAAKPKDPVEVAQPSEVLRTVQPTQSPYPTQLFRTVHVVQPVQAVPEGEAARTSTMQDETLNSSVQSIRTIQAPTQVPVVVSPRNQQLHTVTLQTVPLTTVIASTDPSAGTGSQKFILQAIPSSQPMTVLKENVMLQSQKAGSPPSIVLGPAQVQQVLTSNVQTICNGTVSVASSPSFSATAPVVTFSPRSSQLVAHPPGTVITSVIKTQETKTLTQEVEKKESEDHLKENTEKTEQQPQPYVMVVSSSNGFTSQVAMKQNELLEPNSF
SPIB, sequence (Q01892 whole entry): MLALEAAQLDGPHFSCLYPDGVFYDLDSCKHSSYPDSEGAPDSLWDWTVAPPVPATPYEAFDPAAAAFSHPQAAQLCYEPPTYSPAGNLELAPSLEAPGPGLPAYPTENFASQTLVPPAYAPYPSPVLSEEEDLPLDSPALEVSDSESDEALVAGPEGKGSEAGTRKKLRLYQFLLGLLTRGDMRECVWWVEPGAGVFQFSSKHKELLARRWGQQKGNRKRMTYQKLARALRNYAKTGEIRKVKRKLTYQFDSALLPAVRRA

With GCCTTC, the binding signal is 1.41 fold enrichment (6-mer frequency, TF over GST control) in the experiment with FLI1; 1.51 fold enrichment (6-mer frequency, TF over GST control) with ELK1; 1.54 fold enrichment (6-mer frequency, TF over GST control) with GABPA; 1.52 fold enrichment (6-mer frequency, TF over GST control) with ERG; 1.58 fold enrichment (6-mer frequency, TF over GST control) with ELF1; 1.43 fold enrichment (6-mer frequency, TF over GST control) with EHF. The binding signal was 1.39 fold enrichment (6-mer frequency, TF over GST control) with SPI1; 1.54 fold enrichment (6-mer frequency, TF over GST control) with SPIB; 1.52 fold enrichment (6-mer frequency, TF over GST control) with ELK3.
Regarding TATATT, the binding signal with FLI1 was 1.34 fold enrichment (6-mer frequency, TF over GST control); with ELK1, 1.33 fold enrichment (6-mer frequency, TF over GST control); in the experiment with GABPA, 1.47 fold enrichment (6-mer frequency, TF over GST control); with ERG it was 1.41 fold enrichment (6-mer frequency, TF over GST control); with ELF1, 1.47 fold enrichment (6-mer frequency, TF over GST control); in the experiment with EHF, 1.43 fold enrichment (6-mer frequency, TF over GST control). The binding signal in the experiment with SPI1 was 1.3 fold enrichment (6-mer frequency, TF over GST control); with SPIB it was 1.34 fold enrichment (6-mer frequency, TF over GST control); with ELK3, 1.3 fold enrichment (6-mer frequency, TF over GST control).
Regarding ACCTCT, the binding signal was 1.32 fold enrichment (6-mer frequency, TF over GST control) with FLI1; 1.37 fold enrichment (6-mer frequency, TF over GST control) in the experiment with ELK1; 1.41 fold enrichment (6-mer frequency, TF over GST control) in the experiment with GABPA; 1.41 fold enrichment (6-mer frequency, TF over GST control) in the experiment with ERG; 1.47 fold enrichment (6-mer frequency, TF over GST control) in the experiment with ELF1; 1.37 fold enrichment (6-mer frequency, TF over GST control) with EHF. Moreover, the binding signal was 1.29 fold enrichment (6-mer frequency, TF over GST control) with SPI1; 1.24 fold enrichment (6-mer frequency, TF over GST control) with SPIB; 1.36 fold enrichment (6-mer frequency, TF over GST control) in the experiment with ELK3.
As to GCTTTG, the binding signal in the experiment with FLI1 was 1.24 fold enrichment (6-mer frequency, TF over GST control); in the experiment with ELK1, 1.1 fold enrichment (6-mer frequency, TF over GST control); in the experiment with GABPA, 1.11 fold enrichment (6-mer frequency, TF over GST control); with ERG, 1.15 fold enrichment (6-mer frequency, TF over GST control); with ELF1, 1.14 fold enrichment (6-mer frequency, TF over GST control); in the experiment with EHF, 1.15 fold enrichment (6-mer frequency, TF over GST control). The binding signal was 1.07 fold enrichment (6-mer frequency, TF over GST control) with SPI1; 1.14 fold enrichment (6-mer frequency, TF over GST control) with SPIB; 1.12 fold enrichment (6-mer frequency, TF over GST control) with ELK3.
As to ATGGCC, the binding signal was 1.31 fold enrichment (6-mer frequency, TF over GST control) with FLI1; 1.42 fold enrichment (6-mer frequency, TF over GST control) with ELK1; 1.45 fold enrichment (6-mer frequency, TF over GST control) in the experiment with GABPA; 1.46 fold enrichment (6-mer frequency, TF over GST control) with ERG; 1.35 fold enrichment (6-mer frequency, TF over GST control) with ELF1; 1.27 fold enrichment (6-mer frequency, TF over GST control) in the experiment with EHF. The binding signal in the experiment with SPI1 was 1.37 fold enrichment (6-mer frequency, TF over GST control); with SPIB it was 1.39 fold enrichment (6-mer frequency, TF over GST control); in the experiment with ELK3, 1.24 fold enrichment (6-mer frequency, TF over GST control).
ACATAT: the binding signal with FLI1 is 1.18 fold enrichment (6-mer frequency, TF over GST control); with ELK1, 1.25 fold enrichment (6-mer frequency, TF over GST control); in the experiment with GABPA, 1.3 fold enrichment (6-mer frequency, TF over GST control); with ERG it was 1.25 fold enrichment (6-mer frequency, TF over GST control); with ELF1, 1.27 fold enrichment (6-mer frequency, TF over GST control); in the experiment with EHF, 1.22 fold enrichment (6-mer frequency, TF over GST control). For the same sequence, the binding signal with SPI1 is 1.2 fold enrichment (6-mer frequency, TF over GST control); with SPIB it was 1.2 fold enrichment (6-mer frequency, TF over GST control); with ELK3, 1.28 fold enrichment (6-mer frequency, TF over GST control).
Consider GTAAAC, for which the binding signal with FLI1 was 1.16 fold enrichment (6-mer frequency, TF over GST control); with ELK1, 1.26 fold enrichment (6-mer frequency, TF over GST control); with GABPA, 1.26 fold enrichment (6-mer frequency, TF over GST control); in the experiment with ERG, 1.19 fold enrichment (6-mer frequency, TF over GST control); with ELF1 it was 1.17 fold enrichment (6-mer frequency, TF over GST control); with EHF, 1.25 fold enrichment (6-mer frequency, TF over GST control). For the same sequence, the binding signal was 1.25 fold enrichment (6-mer frequency, TF over GST control) in the experiment with SPI1; 1.25 fold enrichment (6-mer frequency, TF over GST control) with SPIB; 1.25 fold enrichment (6-mer frequency, TF over GST control) in the experiment with ELK3.
With TTGTCT, the binding signal was 1.29 fold enrichment (6-mer frequency, TF over GST control) in the experiment with FLI1; 1.23 fold enrichment (6-mer frequency, TF over GST control) with ELK1; 1.33 fold enrichment (6-mer frequency, TF over GST control) with GABPA; 1.15 fold enrichment (6-mer frequency, TF over GST control) with ERG; 1.27 fold enrichment (6-mer frequency, TF over GST control) with ELF1; 1.18 fold enrichment (6-mer frequency, TF over GST control) with EHF. Besides, the binding signal with SPI1 was 1.19 fold enrichment (6-mer frequency, TF over GST control); with SPIB, 1.15 fold enrichment (6-mer frequency, TF over GST control); with ELK3, 1.31 fold enrichment (6-mer frequency, TF over GST control).
